Source: PubChem BioAssay
In the library only some 19% were active in any assay of this set; here they are far more common.
TDP1 cell CPT – qHTS for Inhibitors of human tyrosyl-DNA phosphodiesterase 1 (TDP1): qHTS in cells in presence of CPT | hit rate 12% among 420,000 | Potency, µM (series often up to 46.2 µM), for inactives: at the top dose activity change, negative = growth inhibition, most hits filed as inhibitors | chicken DT40 Tdp1-/-;hTDP1 cells + 20 nM CPT, ATP luminescence, 48 h; note: potency is the fitted concentration of half-maximal effect; % is set by controls: 0 for no effect and ±100 for the full control effect; nearly all actives have a fitted effect of over 55% in size
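Chicken DT40 Tdp1-/- cells complemented with human TDP1, 400 cells/well, exposed to compounds plus 20 nM camptothecin for at least 48 h at 37 C; viability read as ATP content by CellTiter-Glo luminescence.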
TGFb SMAD3 inh – qHTS for Inhibitors of TGF-b; HepG2 CAGA-GFP TGF-b/SMAD3 reporter, GFP fluorescence, 18 h; TGF-beta stimulated, 500 pg/mL final; Potency, µM (series often up to 46.1 µM), without a hit: top-dose activity, negative = inhibition, actives largely listed as inhibitors; hit rate 1.2% among 410,000; AID 588855, 2011; note: potency is the fitted concentration of half-maximal effect; % is set by controls: 0 for no effect and ±100 for the full control effect; nearly all actives have a fitted effect of over 65% in size
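Using HEPG2 CAGA-GFP reporter cells at 1000 cells/well, we pinned test compounds, stimulated with recombinant TGF-beta (500 pg/mL final) and measured total well GFP after 18 h.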
TDP1 cell noCPT – qHTS for Inhibitors of human tyrosyl-DNA phosphodiesterase 1 (TDP1): qHTS in cells in absence of CPT. DT40 Tdp1-/- hTDP1 cells, no CPT, ATP luminescence, 48 h. Potency, µM (top dose mostly 46.2 µM), without a hit: at the top dose activity change, negative = growth inhibition, most hits filed as inhibitors. hit rate 15% among 420,000; note: potency is the fitted concentration of half-maximal effect; % is set by controls: 0 for no effect and ±100 for the full control effect; nearly all actives have a fitted effect of over 55% in size
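Chicken DT40 Tdp1-/- cells complemented with human TDP1, screened without camptothecin (DMSO vehicle only), 400 cells/well. Compounds pin-transferred, cells incubated at 37 °C for at least 48 hr. Growth read as ATP-dependent luminescence (CellTiter-Glo, 30 min at RT).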
ASM inhibitor – Inhibitors of Secretory Acid Sphingomyelinase (S-ASM): qHTS; Potency, µM (highest dose often 57.5 µM), for inactives: at the top dose activity change, negative = inhibition, actives largely listed as inhibitors; placental ASM, HMU-PC fluorogenic substrate, 60 min; hit rate 0.006% among 340,000; note: potency is the fitted concentration of half-maximal effect
Target sequence (P17405 47-631 limits assumed): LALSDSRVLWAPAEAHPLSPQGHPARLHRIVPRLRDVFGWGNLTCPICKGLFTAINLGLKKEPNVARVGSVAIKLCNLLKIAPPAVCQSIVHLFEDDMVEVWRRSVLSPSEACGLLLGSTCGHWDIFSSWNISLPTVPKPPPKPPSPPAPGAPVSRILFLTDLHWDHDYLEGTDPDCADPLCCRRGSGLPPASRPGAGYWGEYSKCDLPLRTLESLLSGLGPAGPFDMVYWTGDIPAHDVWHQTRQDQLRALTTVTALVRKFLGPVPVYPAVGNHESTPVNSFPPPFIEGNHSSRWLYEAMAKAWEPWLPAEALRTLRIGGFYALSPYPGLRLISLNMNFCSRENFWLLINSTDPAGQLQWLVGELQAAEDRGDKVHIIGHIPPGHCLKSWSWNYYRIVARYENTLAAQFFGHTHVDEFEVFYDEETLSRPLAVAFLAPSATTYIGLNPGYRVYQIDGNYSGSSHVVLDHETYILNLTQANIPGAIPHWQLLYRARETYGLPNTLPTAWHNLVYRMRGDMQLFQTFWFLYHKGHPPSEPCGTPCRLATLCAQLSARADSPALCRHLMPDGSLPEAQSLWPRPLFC
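qHTS format. ASM enzyme prepared from human placenta hydrolyses the fluorogenic substrate HMU-PC0 (9 uM final) over 60 min at 37 °C after a 10 min compound preincubation.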
HepG2 viability – qHTS for Inhibitors of TGF-b: Cytotox Counterscreen | AID 588856, 2011 | HepG2 CAGA-GFP viability, ATP luminescence, 18 h | hit rate 0.76% among 410,000 | Potency, µM (highest dose often 46.1 µM), without a hit: at the highest dose activity change, negative = cytotoxicity, usual class: cytotoxic; note: potency is the fitted concentration of half-maximal effect
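CellTiter-Glo luminescence gave cytotoxicity after 18 hours at 37 degrees C. The cells were HepG2 CAGA-GFP in 1% FBS DMEM, stimulated with 500 pg/mL TGF-beta after compound addition. %Activity was normalised to no-cell wells (complete cell-killing) and DMSO (no toxicity), and curves were fitted and classified.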
IL1B secr inh – qHTS for Inhibitors of Inflammasome Signaling: IL-1-beta AlphaLISA Primary Screen; THP-1 LPS/ATP IL-1B secretion, AlphaLISA, 16 h; hits give low values; activity change, % at 57.5 µM; hit rate 4.7% among 360,000; AID 743279, 2014; in the data active = activity change below about -50%; inconclusive = mostly about -30% to -49%; note: % is set by controls: 0 for no effect and ±100 for the full control effect
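Secreted IL-1B measured by AlphaLISA bead assay after 16 h compound exposure of THP-1 cells; compounds (final up to 57.5 uM) added 1 h before LPS (250 ng/mL) and ATP (1.25 mM) stimulation; lower signal means less secretion.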
Starred values were filed as active, the others as inactive; ? = inconclusive; nt = no result given. Unless noted, calls come from the whole dose curve; as a rule, active = well fitted curve in the direction sought with a large enough effect; inconclusive = small, poorly fitted or top-dose-only effect, or another doubt; inactive = no such curve, though single readings can be large; an effect the other way counts as inactive or inconclusive.

SMILES | TDP1 cell CPT | TGFb SMAD3 inh | TDP1 cell noCPT | ASM inhibitor | HepG2 viability | IL1B secr inh
CC(C)Oc1cccc(C(=O)Nc2ccccc2N2CCOCC2)c1 | -61% | 1% | ? | -3% | -42% | -22
O=C(NCc1ccc(C(F)(F)F)cc1)c1cccc2c(-c3ccc(F)c(F)c3)coc12 | ? | ? | ? | nt | 5% | -2
O=C1CC(N2CCN(S(=O)(=O)c3ccccc3F)CC2)C(=O)N1c1ccccc1F (stereo not given) | -1% | 2% | 23% | -3% | 18% | 29
COc1ccc(CN(C(=O)/C=C/c2ccccc2Cl)C2CCS(=O)(=O)C2)cc1 (stereo not given) | ? | 19% | 23µM* | -11% | 111% | 0
CCOC(=O)c1ccc(N2CCN(c3cc(C)ccc3C)CC2)c(NC(=O)Nc2ccccc2)c1 | 5.8µM* | -3% | 2.9µM* | nt | -3% | nt
CC(=O)c1cc2c(cc1NC(=O)CSc1nnc(C3CC3)n1C)OCO2 | 22% | -10% | 15% | nt | -15% | -4
CCCNC(=O)C1(C)CCCN(Cc2cc(-c3ccccc3)nn2C)C1 (stereo not given) | ? | -16% | 16µM* | nt | -31% | -8
CC(=O)Nc1ccc(S(=O)(=O)NC(C)c2ccccc2)cc1 (stereo not given) | -10% | -14% | -24% | 1% | -5% | 17
Cc1ccc(-c2csc(C(O)(c3ccccc3)C(F)(F)F)n2)cc1C (stereo not given) | ? | ? | 16µM* | nt | -97% | 0
COc1ccc(OCC(=O)Nc2ccc(N3CCN(C(=O)c4ccccc4C)CC3)cc2)cc1 | 26µM* | 8% | ? | 3% | -5% | -22
Cc1cc(C)c(Cn2cnc3ccccc32)c(C)c1 | -25% | -8% | -19% | -3% | -3% | ?
CC(C)(C)c1ccc(C(O)c2ncc(-c3cccc(F)c3)[nH]2)cc1 (stereo not given) | 15µM* | ? | ? | nt | -35% | -28
CCc1ccccc1N1CC(c2nc3ccccc3n2Cc2cccc(C)c2)CC1=O (stereo not given) | 10µM* | 6.3µM* | 13µM* | nt | -33% | nt
COc1ccc(N2CCN(C(c3nnnn3C3CCCC3)C(C)C)CC2)cc1 (stereo not given) | 21µM* | -3% | 18µM* | -2% | -5% | 14
Cc1cccc(C(c2sc3nc(-c4ccco4)nn3c2O)N2CCN(c3ccccc3F)CC2)c1 (stereo not given) | -17% | ? | -13% | nt | -22% | nt
O=C(COC(=O)Cc1ccccc1F)Nc1ccc(F)cc1F | -10% | 1% | -5% | -2% | 3.5µM* | -1
COc1ccc(OCc2cc(C(=O)N(C)Cc3cc(C4CC4)n[nH]3)no2)c(Cl)c1 | ? | -27% | ? | -2% | -29% | -3
O=C(CSc1nc2ccccc2c(=O)n1-c1ccccc1)NC(=O)CN1CCCC1=O | 12% | 0% | 3% | 2% | -3% | 8
O=C(N/N=C/c1ccc(O)cc1)c1csc2ccccc12 | ? | 45% | 0.26µM* | -10% | 21% | -5
CCOC(=O)C1=CCC2C(=O)N(CC)C(=O)C12 (stereo not given) | ? | -8% | 3% | nt | -13% | 47
